Compounds with a hit are over-represented: about 2.9% of the library has one in this group of screens.
DRD3 agonist: activates the human D3 dopamine receptor; P35462; D3R DiscoveRx beta-arrestin cells, luminescence, 90 min; max activation, %; 410,000 compounds, 0.58% hits; AID 652048; in the data active = max activation above about 30%
Target sequence (P35462 whole entry, looked up): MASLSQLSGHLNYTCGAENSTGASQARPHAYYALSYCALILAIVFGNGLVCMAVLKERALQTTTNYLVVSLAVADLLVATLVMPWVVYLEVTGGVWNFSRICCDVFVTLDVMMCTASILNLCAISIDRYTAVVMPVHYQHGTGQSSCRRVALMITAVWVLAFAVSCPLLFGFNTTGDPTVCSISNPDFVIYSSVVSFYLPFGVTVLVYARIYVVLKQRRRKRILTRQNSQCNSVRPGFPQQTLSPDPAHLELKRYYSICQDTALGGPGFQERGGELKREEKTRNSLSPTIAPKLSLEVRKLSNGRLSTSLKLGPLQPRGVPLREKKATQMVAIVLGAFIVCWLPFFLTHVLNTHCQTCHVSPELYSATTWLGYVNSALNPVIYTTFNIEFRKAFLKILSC
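Agonist-mode cell screen: cells plated at 1500/well and incubated overnight at 37 °C, then exposed to library compounds for 90 min at 37 °C. Detection reagent was added for 30–60 min at room temperature, and luminescence was read.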
DRD3 antagonist: blocks the human D3 dopamine receptor; P35462; max response, negative = inhibition, %; 360,000 compounds, 2.5% hits; AID 652054; D3R cells, DiscoveRx beta-arrestin luminescence, antagonist mode; stronger effect = lower value; in the data active = max response below about -50%; inconclusive = no clear call, values can overlap the other calls
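Cells expressing the human receptor were seeded at 1500 cells/well, incubated overnight at 37 degrees C in 5% CO2, then exposed to library compounds with dopamine controls for 90 minutes at 37 degrees C before luminescent detection.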
Integrin act MD: activators of alpha7 integrin expression for muscular dystrophy. alpha7betagal myoblasts, beta-gal FDG fluorescence, 48 h. Potency, µM (doses to about 38.3 µM), usual class: activators. 350,000 compounds, 0.064% hits; active = well fitted activation curve with a large enough effect; inconclusive = small, poorly fitted or top-dose-only effect; inactive = no such curve, though single readings can be large or run the other way; note: nearly all actives have a fitted effect of over 60% in size
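alpha7betagal+/- myoblasts (passage 13, 250/well) treated 48 h at 37C with compounds at 1:260 dilution of DMSO stock. Lysed, then beta-galactosidase activity read as FDG fluorescence (ex 480/em 540) after 30 min, with pre-read for autofluorescence.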
Numbers stand for hits; 0 = inactive; ? = inconclusive; - = no result shown; [ ] = dose if it differs, or a comment.

SMILES	DRD3 agonist	DRD3 antagonist	Integrin act MD
O=C1C=CC(=O)C(C2=C3C(=O)N(CCc4ccccc4)CC(=O)N3CCC2)=C1	0	-72	0
CC(C)CCN1CCN(Cc2cccc(-n3cccn3)c2)CC1CCO (centres undefined)	0	0	0
Cc1ccc(N(CC(=O)NCc2ccc(F)cc2)C(=O)c2ccco2)cc1C	0	0	0
O=S(=O)(c1ccc(N2CC=C(c3ccccc3)CC2)nc1)N1CCCC1	0	0	0
Cc1cc(S(=O)(=O)c2ccc(Cl)cc2)nc(S(=O)(=O)c2ccc(Cl)cc2)c1C#N	0	-77	0
O=C(CCC(F)(F)F)N1CCC(CO)(CCc2ccccc2)CC1	0	0	0
CC(C)(C)c1ccc(S(=O)(=O)N2CCC(CO)(CC3CCCCO3)CC2)cc1 (centres undefined)	0	0	0
O=C(NCCc1c[nH]c2ccccc12)C(=O)NCC(c1ccco1)N1CCN(c2ccccc2)CC1 (centres undefined)	41.1	0	0
C=C1C(=O)C23CCC4C(C)(C(=O)OC)CCCC4(C)C2CCC1(O)C3 (centres undefined)	0	-106	0
O=C(CNC1CCCCC1)NN=C(c1ccccc1)c1ccccc1	0	0	0
Cc1ccc(S(=O)(=O)c2nc(-c3ccccc3)oc2NCCCN2CCOCC2)cc1	0	-76	0
CC1CCN(CCCOc2ccc(Br)cc2Cl)CC1	0	-62	0
COc1cccc(-c2cc(C(=O)Nc3nc4ccccc4s3)c3ccccc3n2)c1	0	-59.0	0
CCn1nc(C)c(CCC(=O)O)c1C	0	0	0
COc1cc(OCc2ccccc2)c2c(CCC(=O)O)cc(=O)oc2c1	0	0	?
O=C(CN1CCCCC1)c1c[nH]c2ccccc12	0	0	0
Cc1cc(C)cc(-n2c3ccc(NC(=O)Cc4cccc5ccccc45)cc3c(=O)n2C)c1	0	0	-
S=c1[nH]nc(-c2n[nH]c3c2CCC3)n1/N=C/C=C/c1ccccc1	0	-115	0
CN(C)CC#CCC(O)(c1ccccc1)C1CCCCC1 (centres undefined)	0	-55.0	0
Nc1ccc(C(=O)Nc2ccc(Nc3ccncc3)cc2)c([N+](=O)[O-])c1	0	0	0
Cc1nnc(N2C(=O)C(O)=C(C(=O)c3ccco3)C2c2ccc(F)cc2)s1 (centres undefined)	0	0	0
S=c1[nH]nc(-c2c[nH]c3ccccc23)o1	0	0	0
Cn1c(N)c(C(=O)CSc2ccccn2)c(=O)n(C)c1=O	0	0	0
COc1cccc(Cn2cccc(NC(=O)NC3CCCCC3)c2=O)c1	0	0	0
CN(C)c1ccc(/C=C(\C#N)c2nc3ccccc3c(=O)[nH]2)cc1	0	-	-
SMILES	DRD3 agonist	DRD3 antagonist	Integrin act MD
Cc1ccccc1C(=O)NC1CC2CCCC(C1)N2Cc1ccccc1Cl (centres undefined)	0	?	0
Cc1ccc(NC(=O)C2CCCCC2C(=O)O)cc1Cl (centres undefined)	0	0	0
O=C(Cn1cccc1C(=O)c1ccccc1)NCCCN1CCOCC1	0	0	0
CC1(C)CC(=O)c2cc(OCC(=O)NCCN3CCOCC3)ccc2O1	0	0	0
O=C(Cn1nnc2sc(-c3ccccc3)cc2c1=O)Nc1cccc(C(F)(F)F)c1	0	-	-
COc1ccc(C2Nc3ccccc3C(=O)N2NC(C)=O)c(OC)c1 (centres undefined)	0	0	?
C=CCc1ccccc1OCC(O)CN1CCN(c2ccccc2OC)CC1 (centres undefined)	0	-138.6	0
CC(N=Cc1cc([N+](=O)[O-])ccc1O)c1ccccc1 (centres undefined)	0	-52	0
O=c1c2c(nc3nc(NCc4cccc5ccccc45)[nH]n13)CCC2	0	0	0
CCCn1c(N2CCN(CC(=O)NCc3cccs3)CC2)nc2ccccc21	0	-67	0
CCc1nc(SCC(=O)N2CCc3ccccc32)c2oc3ccccc3c2n1	0	0	0
Cc1cc(Cl)c(OCCOCCN2CCCC(C)C2)c(Br)c1 (centres undefined)	0	?	0
CCOC(=O)c1c(NC(=O)C2CCCCC2)sc2c1CCN(CC)C2	0	0	0
COc1ccc(CNC(=O)C2CCN(S(=O)(=O)c3ccc4c(c3)CCCN4C(C)=O)CC2)cc1	0	-	-
CC(=O)N1N=C(c2ccc([N+](=O)[O-])cc2)CC1c1ccccc1Cl (centres undefined)	0	0	?
CCOC(=O)C1(CC2CC2)CCN(Cc2ccc(OC)cc2F)CC1	0	-68	0
CCn1cc([N+](=O)[O-])c(C(=O)N2N=C(c3ccc4ccccc4c3)CC2c2cc(Br)ccc2O)n1 (centres undefined)	0	-61.3	0
CCCc1nc2ccccc2n1CCOc1ccccc1	0	-62.2	0
CC(=O)NC1CC2CCCC(C1)N2Cc1ccc(C)cc1 (centres undefined)	0	-113	0
CNC(=O)c1nnsc1S(=O)(=O)c1ccc(Cl)cc1	0	-110	0
O=C(O)CCN1CCc2ccccc21	0	0	0
Cc1cc(C)n(CC(=O)N/N=C/c2cc([N+](=O)[O-])ccc2O)n1	0	-56.3	0
CCOC(=O)c1cc(=O)n(-c2ccc(Cl)cc2C)[nH]1	0	0	0
Cc1cc(C(=O)CSc2nncs2)c(C)n1-c1c(C)n(C)n(-c2ccccc2)c1=O	0	-95	0
CN1c2ccsc2C(O)=C(C(=S)Nc2ccccc2)S1(=O)=O	0	-71.9	0
SMILES	DRD3 agonist	DRD3 antagonist	Integrin act MD
CCCCCCSc1ccc([C@H]2N[C@@](Cc3ccccc3)(C(=O)OC)[C@H]3C(=O)N(C)C(=O)[C@@H]23)cc1	0	-51	0
O=C(O)CSc1nnc(Cc2ccccc2)n1Cc1ccccc1	0	0	0[7.66 µM]
CC(=O)Nc1cnc(/C=C\CCCO)cn1	0	0	-
CCOC(=O)C(C)Oc1ccc2c(CC)cc(=O)oc2c1C (centres undefined)	0	0	0
CCNC(=S)NNC(=O)CCn1c2ccccc2c2ccccc21	0	0	0
CC(C)CCN1CCN(Cc2ccsc2)CC1CCO (centres undefined)	0	0	0
O=[N+]([O-])c1ccc(NN=Cc2ccccc2)nc1	0	0	0
CSCCC(C(=O)Nc1c(C)cccc1C)n1c(-c2ccc(-c3ccccc3)cc2)nc2ccccc21 (centres undefined)	0	0	-
CCCC(=O)Nc1sc(C)c(C)c1C#N	0	0	0
CCCN1CCC(=O)N([C@H](COc2ccccc2)c2ccccc2)CC1	0	-103.6	0
Oc1ccc(CN2CCN(c3ccccc3)CC2)c2cccnc12	0	-99.5	0
COc1ccccc1N(CC(=O)Nc1c(C)n(C)n(-c2ccccc2)c1=O)S(=O)(=O)c1ccc(C)cc1	0	0	0
CN(C)CCNC(=O)c1scc2c1CCCC2	0	0	0
Cc1ccc(-n2ncc3c(NCCCN4CCOCC4)ncnc32)cc1	0	-	-
Cc1ccc(NC(=S)N(C)C)cc1C	0	0	0

Compound activity as filed in PubChem.
